Only some compounds are listed: those with a hit (about 1.5% of all), similar ones and a draw of the others.
Hsp70 activator – transcriptional activators of Hsp70; HeLa Hsp70 promoter luciferase reporter, luminescence; scaled: vehicle 0, proteasome-inhibitor control 100%; activation, % at 10 µM; 0.04% of 200,000 active; AID 1203;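 active = activation above the mean across all tested compounds plus 3 SD, cutoff set per campaign, cut at about 5.5% in these data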;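 also: 100% = MG132 at 30 µM as the positive control and 0% = DMSO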
INS promoter inh – TRM-6 insulin promoter activity inhibition; TRM-6 cells (human fetal islet line), insulin promoter-eGFP reporter, imaging; reporter expression induced with tamoxifen; 0.9% of 130,000 active; AID 1273; inhibition, % at 2 µM;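 active = inhibition above the mean plus 3 SD, with well images judged a real hit on visual review, cut at about 60% in these data, passing the limit was not always enough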
Insulin prom up – MIN6 insulin promoter up-regulation; MIN6 insulin promoter-GFP reporter, high-content imaging; stronger effect = higher value; z-score at 5 µM; 0.3% of 190,000 active; AID 1625;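 active = z-score above 3 at 5 µM with at least 500 cells counted in the well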
S1P4 agonist – agonists of human S1P4 receptor; S1P4-expressing cell line, agonist reporter assay; 0.35% of 220,000 active; O95977; activation, % at 4.98 µM; in the data active = activation above about 11%;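 also: 0% = DMSO vehicle and 100% = reference agonist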
S1P3 antag – blocks the human S1P3 receptor; 0.27% of 170,000 active; inhibition, % at 4.98 µM; CHO S1P3 NFAT-BLA reporter, FRET fluorescence, antagonist mode; AID 485;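 active = inhibition above the plate cutoff, the mean inhibition of test wells on that plate plus 3 SD, cut at about 28% in these data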;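 also: cells challenged with S1P at its EC80 of 0.8 µM; blue over green emission ratio from cleaved BLA substrate after 4 h stimulation; 0% = S1P-stimulated wells and 100% = unstimulated DMSO-only wells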
S1P4 antag – antagonists of human S1P4 receptor | O95977 | S1P4-expressing cells, antagonist mode, reporter read-out | inhibition, % at 4.98 µM | 0.26% of 220,000 active; in the data active = inhibition above about 29%;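 also: 0% = wells stimulated with agonist and 100% = vehicle wells without agonist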
S1P4 antag conf – confirmation of human S1P4 receptor antagonists. shares compounds with S1P4 antag. S1P4-expressing cell line, antagonist mode, reporter read-out. AID 1524. inhibition, % at 4.98 µM. 71% of 520 active; in the data active = inhibition above about 30%
S1P1 antagonist – blocks human S1P1, counter-screen for S1P4 antagonists; cell-based S1P1 antagonist counterscreen, inhibition; shares compounds with S1P4 antag; 37% of 520 active; AID 1564; inhibition, % at 4.98 µM; in the data active = inhibition above about 40%;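 also: receptor stimulated with S1P near its EC80; 0% = agonist stimulated wells and 100% = vehicle only wells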
* marks the source's active call; other numbers are inactive results; . = no result given.

SMILES	Hsp70 activator	INS promoter inh	Insulin prom up	S1P4 agonist	S1P3 antag	S1P4 antag	S1P4 antag conf	S1P1 antagonist
CC1=CC2/C=C(\C)CCC(O)C(O)/C=C/C(=O)C23C(=O)NC(CC(C)C)C3C1C (stereo not drawn)	3	.	-2.5	-1	7	64*	114*	23
CC1(C)CC(CCNCc2ccc3c(c2)OCO3)(Cc2ccccc2)CCO1 (stereo not drawn)	0	.	.	0	2	7	.	.
CCC1(OC(=O)CN)C(=O)OCc2c1cc1n(c2=O)Cc2cc3ccccc3nc2-1 (stereo not drawn)	.	.	.	3	15	92*	64*	24
CCCCn1c(NC(=O)c2ccco2)c(C(=O)OCC)c2nc3ccccc3nc21	0	.	-0.19	-1	-15	31*	16	5
Cc1cccc(-n2c(O)c(C=Nc3ccc(Br)cn3)c(=O)[nH]c2=O)c1	0	14	0.13	1	-3	-1	.	.
COc1cc(/C=C(/C)[N+](=O)[O-])ccc1OCc1ccccc1Cl	0	-42	0.5	-1	-23	54*	120*	148*
Cc1ccsc1C(=O)C1CCCN(Cc2ccc(-n3cccn3)cc2)C1 (stereo not drawn)	0	.	-0.75	0	12	-13	.	.
NC(=O)CS(=O)C(c1ccccc1)c1ccccc1 (stereo not drawn)	0	.	-0.13	1	-15	19	.	.
C/C1=C\[C@@H](C)C/C=C/[C@H]2[C@@H]3O[C@]3(C)[C@@H](C)[C@H]3[C@H](Cc4c[nH]c5ccccc45)NC(=O)[C@]32C(=O)/C=C/C(=O)[C@@H]1O	0	.	1.6	-1	22	33*	59*	25
N#CC1=C(N)Oc2c(c(=O)sc3ccccc23)C1c1cccnc1 (stereo not drawn)	0	25	0.4	-1	6	-1	.	.
Cc1ccc(CN2CCCC(C(=O)c3sccc3C)C2)o1 (stereo not drawn)	0	.	-0.09	-1	4	-21	.	.
CC[C@@]1(O)C(=O)OCc2c1cc1n(c2=O)Cc2cc3c(NC(=O)CN)cccc3nc2-1	.	.	-0.5	0	-2	-5	.	.
